Screening data (PubChem)
Glyco luc inh = blocks N-linked glycosylation in D54 reporter cells | AID 588692 | 360,000 compounds, 0.23% hits | reporter increase, % at 12.5 µM | D54 ERlucT glycosylation luciferase reporter, 24 h; percent of 100 nM tunicamycin response;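 active = mean luciferase reporter signal, scaled so untreated is 0 and the glycosylation-blocking control 100, at or above a set limit in every replicate; inconclusive = mean reaches the limit but not every replicate does; inactive = mean below the limit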;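 also: luciferase carries N-glycosylation sites so blocking glycosylation raises the light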
RAD54 inh = inhibitors of human RAD54 branch migration. Q92698. RAD54 Holliday junction branch migration, FAM/BHQ fluorescence. inhibition, % at 10.4 µM. 360,000 compounds, 0.14% hits;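 active = mean normalized replicate activity at least 40 and at least half of replicates scoring 40 or more; inconclusive = only one of the two criteria met; inactive = mean below 40 and under half of replicates reaching 40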;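 also: inhibitors cause a drop in the FAM fluorescence signal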
CASP6 VEID inh = caspase-6 (human) enzyme inhibition. P55212. purified caspase-6, Z-VEID-R110 cleavage fluorescence. inhibition, % at 12.5 µM. 350,000 compounds, 0.53% hits. AID 686996;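 active = mean inhibition across replicates at least about 35%, with every replicate also reaching that limit, limit read from the data; inconclusive = only one of the two criteria met; inactive = neither criterion met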
Target sequence (P55212 24-179 limits assumed): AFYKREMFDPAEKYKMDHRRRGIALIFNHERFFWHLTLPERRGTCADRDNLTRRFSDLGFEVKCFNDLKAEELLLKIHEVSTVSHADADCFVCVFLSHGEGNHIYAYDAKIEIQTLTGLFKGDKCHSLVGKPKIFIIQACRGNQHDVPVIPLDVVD
Target sequence (P55212 194-293 limits assumed): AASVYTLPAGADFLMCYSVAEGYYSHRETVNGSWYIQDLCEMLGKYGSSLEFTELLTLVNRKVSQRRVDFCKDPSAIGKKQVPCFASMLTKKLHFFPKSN
RAD52 anneal inh = blocks human RAD52 DNA annealing; recombinant RAD52 DNA annealing, FRET fluorescence; inhibition, % at 18.7 µM; 360,000 compounds, 0.46% hits; AID 651710;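 active = every replicate showing at least 50% inhibition; inconclusive = mean inhibition at least 50% but not in every replicate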
AF4-AF9 inh = inhibitors of human MLL-AF4/AF9 interaction; 350,000 compounds, 0.47% hits; AlphaScreen, biotin-AF4 peptide binding to FLAG-AF9; AID 651704; inhibition, % at 10 µM;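 active = every replicate reaching a set inhibition limit, whatever the replicate mean, cut at about 25% in these data; inconclusive = mean inhibition reaches that limit but some replicates miss it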
Hits are given with their value; – = inactive; ? = inconclusive; · = not tested or not shown; ! = not confirmed by another sample. In the library only some 1.2% were active in any assay of this set; here they are far more common.

SMILES	Glyco luc inh	RAD54 inh	CASP6 VEID inh	RAD52 anneal inh	AF4-AF9 inh
COc1ccc(C#Cc2ccc3c(c2)[C@]2(C(=O)N3)[C@H](C(=O)Nc3nc4ccccc4s3)[C@H]3C(=O)O[C@H](c4ccccc4)[C@H](c4ccccc4)N3[C@@H]2c2ccccc2OCCO)cc1	·	–	–	–	–
CN1CCN(C(=O)C[C@@H]2C[C@@H]3c4cc(NC(=O)C5CCOCC5)ccc4O[C@@H]3[C@H](CO)O2)CC1	·	–	–	–	–
COc1cccc(-c2ccc3c(c2)[C@@H]2[C@@H](CCN2C(=O)C2CC2)[C@@H](CO)N3)c1	·	·	–	–	–
COc1cc(Cl)c(C)cc1NC(C)C(=O)Nc1cc(C(F)(F)F)ccc1N1CCOCC1 (centres undefined)	–	·	·	·	·
Oc1ccc(-c2csc(Nc3cccc4ccccc34)n2)cc1O	–	–	43	–	–
CCN(CC)c1ccc(N=Cc2ccc(N(CC)CC)cc2O)cc1	–	·	·	·	·
CN1CCN(C(=O)C[C@@H]2CC[C@H]3[C@@H](COC[C@@H](O)CN3C(=O)Nc3ccc(F)cc3)O2)CC1	·	–	–	–	–
COc1ccc(NC(=S)N(CCCN2CCCC2)Cc2cccn2Cc2ccc(Cl)cc2)cc1Cl	–	–	–	–	33
COc1ccc(/C=N/NC(=O)c2sccc2OCc2ccc(F)cc2)cc1OC	38	–	·	·	·
CN(C)CCN(C(=O)c1ccc2c(c1)OCCO2)c1nc2cc3c(cc2s1)OCO3	–	–	–	–	–
Fc1cccc(-c2ccc(C3[C@@H]4CN(Cc5cccnc5)C[C@H]3N4)cc2)c1 (some centres undefined)	·	·	–	55!	–
COCCNC(=O)[C@H]1[C@H](CO)[C@H]2Cn3c(ccc(-c4ccccc4F)c3=O)[C@H]2N1C(=O)C1CC1	·	–	–	–	–
CN1CCN(C(=O)C[C@H]2C[C@@H]3c4cc(NC(=O)C5CCC5)ccc4O[C@@H]3[C@H](CO)O2)CC1	·	–	–	–	–
COc1ccc(CN2CC3(C2)CN(C(=O)CN(C)C)[C@H](CO)c2[nH]c4cc(OC)ccc4c23)cc1	·	·	–	69	–
COc1ccccc1NC(=O)c1ccc2nc(-c3ccccc3)c(-c3ccccc3)nc2c1	–	–	·	·	·
O=C1C(Cl)=C(NCCCN2CCOCC2)C(=O)c2ccccc21	–	–	–	–	–
CCOC(=O)C1=C(O)/C(=C/c2ccc(OCC(=O)O)c(OCC)c2)SC1=Nc1ccc(OC)cc1	–	·	35.5	–	–
COCC(=O)N(C)C[C@@H]1Oc2cc(C#C[C@H](C)O)ccc2S(=O)(=O)N([C@H](C)CO)C[C@H]1C	·	–	–	–	–
O=C1C=C(Nc2ccccc2)c2ccccc2C1=O	–	·	97	–	–
COCCOC(=O)N1C(=O)[C@@]2(c3ccccc31)[C@H](c1ccccc1OCCO)N1[C@H](c3ccccc3)[C@H](c3ccccc3)OC(=O)[C@H]1[C@@H]2C(=O)N1CCN(c2ncccn2)CC1	·	–	–	–	–
O=C(O)C1C=Cc2ccccc2N1C(=O)c1ccccc1 (centres undefined) (tested in a mixture with another compound)	–	·	39	–	–
Cc1ccc(C)c(N2CCN(C(=O)CCS(=O)(=O)c3ccc4c(c3)NC(=O)CO4)CC2)c1	–	–	70.6	–	–
COCCn1c(SCC(=O)N2CCCC2)nnc1-c1ccco1	–	–	–	–	28
CCC(=O)N1C[C@H](C)[C@H](OC)CN(C)C(=O)c2ccc(NC(=O)c3ccccc3)cc2OC[C@H]1C	·	·	·	·	–
CO[C@@H]1CN(C)C(=O)c2cc(NC(=O)C3CC3)ccc2OC[C@H](C)NC[C@@H]1C	·	–	–	–	–
SMILES	Glyco luc inh	RAD54 inh	CASP6 VEID inh	RAD52 anneal inh	AF4-AF9 inh
CO[C@H]1CN(C)C(=O)c2cc(NC(=O)CC(F)(F)F)ccc2OC[C@H](C)N(S(=O)(=O)c2cn(C)cn2)C[C@H]1C	·	–	–	–	–
CC(C)(C)c1ccc(C(=O)Nc2ccc(S(=O)(=O)Nc3cnc4ccccc4n3)cc2)cc1	–	–	61	–	–
Cc1ccc(-c2ccc([C@H]3[C@H](CO)N4CCCCN(S(=O)(=O)c5cccc(C)c5)C[C@@H]34)cc2)cc1	·	–	–	50	–
O=S(=O)(c1ccc(-c2ccccc2)cc1)N1C[C@@H]2N[C@H](C1)C2c1ccc(-c2ccccc2)cc1 (some centres undefined)	·	·	–	–	–
O=[N+]([O-])c1ccccc1/C=N/N1CCN(Cc2ccccc2)CC1	–	–	–	–	?
O=C(COc1ccc(/C=N/NC(=O)c2cc3ccccc3o2)cc1Br)Nc1ccccc1	61.8	–	·	·	·
CCCC#Cc1ccc2c(c1)O[C@@H](CN(C)C(=O)COC)[C@@H](C)CN([C@H](C)CO)S2(=O)=O	·	–	–	–	–
COc1ccc2c3c(n(C)c2c1)[C@@H](CO)N(CC1CCCC1)CC31CCN(C(=O)CN(C)C)CC1	·	·	–	–	–
COc1ccc2c3c(n(C)c2c1)[C@H](CO)N(C(=O)Nc1ccc(F)cc1)CC31CCN(S(=O)(=O)c2cccs2)CC1	·	·	–	–	–
